Data: PubChem BioAssay (NCI)
Compounds without any hit were thinned out: in the full panel of roughly 83,000, 20% have a hit.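 Method: cells in 96-well plates; compound added at one concentration; 48 h incubation; percent growth measured; values under 10 scored active.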 Unmarked numbers belong to inactive results. Activity calls are given as the source filed them.

tested on: ACHN renal; assay: NCI-60 one-dose screen, 48 h (100 = growth as untreated, 0 = no growth, -100 = all killed); conditions: 10 µM unless noted
Procedure: Growth inhibition of the ACHN human tumor cell line is measured as a screen for anti-cancer activity. Cells are grown in 96 well plates and exposed to the test compound for 48 hours. Compounds are tested at a single concentration, which is 10^-5 M for most compounds. The reported endpoint is percent growth (GI% or GIPRCNT), where numbers from 0 - 100% represent growth inhibition, and numbers from -100% - 0 represent cell death. For example, a value of 40 represents 60% growth inhibition. A value of 0 means no net growth occurred over the course of the experiment. A value of -40 indicates 40% of cells at the beginning of the experiment died by the end of the experiment. A value of -100 means all cells are dead at the end of the experiment.
NCI-60 Human Tumor Cell Lines Screen was performed using the standard one-dose NCI protocol, which is described in more detail at https://dtp.cancer.gov/discovery_development/nci-60/default.htm.
Compounds with GIPRCNT values below 10 were considered active. Activity score was based on GIPRCNT using the following formula: […]
Score is 0 for GIPRCNT values of 100 or above, 50 for GIPRCNT values of 0, and 100 for GIPRCNT values of -100.

Structure (SMILES)	growth
O=C(N/N=C/c1ccc(Br)s1)c1[nH]c2ccc(Br)cc2c1-c1ccccc1	26.7%
N#Cc1nc(-c2ccccc2)oc1S(N)(=O)=O	73%
O=C1[C@H]2Cc3c([nH]c4ccccc34)[C@@H](c3ccc(Br)cc3)N2C(=O)CN1C1CCN(Cc2ccccc2)CC1	30.6%
O=C(Oc1ccc2ccc(=O)oc2c1)c1ccc(Cl)cc1	106%
CCOC(=O)c1sc(N)c(C(=O)OCC)c1C	52.9%
CC(C)(C)Nc1nc2c(OCCc3ccccc3)cccn2c1-c1ccc(Cl)cc1	8.77% (active)
Cc1c(NC(=O)CSc2nc3sc4c(c3c(=O)n2-c2ccc(Cl)cc2)CCCC4)c(=O)n(-c2ccccc2)n1C	90.8%
C=C1CC[C@H]2[C@@](C)(CCC3OC(c4ccc(OCc5cn(C6CC(OC(C)=O)C(OC(C)=O)C(COC(C)=O)O6)nn5)cc4)OC[C@]32C)[C@@H]1/C=C/C1=CCOC1=O (stereo not given in full)	72.7%
CCOC(=O)c1c(Nc2ccccc2)nn2c(N)c(C#N)c(-c3ccc(OC)cc3)nc12	38.5%
Nc1nc(N)c2c(n1)NC(c1ccc(F)cc1)CC(c1ccc(Nc3nc(NCCO)nc(Nc4ccc(Cl)cc4)n3)cc1)=N2 (stereo not given)	39.5%
CN(C)S(=O)(=O)c1oc(-c2ccccc2)nc1C#N	-83.9% (active)
N#Cc1nc(-c2ccccc2)oc1S(=O)(=O)N1CCN(CCc2ccccn2)CC1	-95.4% (active)
CCCCN1C(=O)/C(=c2\sc3n(c2=O)C2C(NN=3)N(CC)C(=O)N2CC)c2cc(Cl)ccc21 (stereo not given)	64.5%
Cc1nc(-c2cc3ccccc3oc2=O)ccc1C(=O)/C=C/c1ccccn1	58.7%
COc1ccc(/C=N/NC(=O)c2[nH]c3ccc(Br)cc3c2-c2ccccc2)o1	28.1%
Clc1ccc2c(NCCCN3CCOCC3)c3oc4ccccc4c3nc2c1	19.3%
CN1CCN(Cc2ccc(NC(=O)c3cncc(C#Cc4cnc5[nH]ncc5c4)c3)cc2C(F)(F)F)CC1	8.5% (active)
N=C1CC(=O)NN1C(=O)CSc1nc2sc3c(c2c(=O)n1-c1ccc(Cl)cc1)CCCC3	94%
C#Cc1nc(C2=C(C)C(OC(=O)CCC(=O)O)CC2)cs1 (stereo not given)	103%
COc1cc(/C=C/C(=O)c2cc(OC)c(OC)c(OC)c2)ccc1OCc1ccc(F)cc1	64.8%

Structure (SMILES)	growth
COc1ccc(-n2c(SCC(=O)Nc3ccc(-c4nc5ccccc5[nH]4)cc3)nc3ccccc3c2=O)cc1	54%
c1ccc2c(NCCCN3CCOCC3)c3oc4ccccc4c3nc2c1	-9% (active)
CSc1ccc2c(c1)N(C(=O)/C(C#N)=C/c1c[nH]c3ccccc13)c1ccccc1S2	39.9%
N[C@@H](Cc1cn(-c2ccnc3ccccc23)nn1)C(=O)O	96.1%
COc1ccc(-c2nc3ccc(-c4nnc(SCC(=O)Nc5ccc(C(=O)/C=C/c6ccc(Cl)cc6)cc5)o4)cc3[nH]2)cc1OC	94.3%
Clc1ccc2oc3c(OCCCn4ccnc4)c4ccccc4nc3c2c1	34.8%
CC(O)C(NC(=O)C1CCCN1C(=O)CNC(=O)C1CC(=O)NCC(=O)NC(Cc2c[nH]c3ccccc23)C(=O)NC(Cc2ccc(O)cc2)C(=O)NCC(=O)NC(CO)C(=O)NC(CCC(N)=O)C(=O)NC(Cc2c[nH]c3ccccc23)C(=O)N1)C(=O)NCC(=O)NC(CCC(N)=O)C(=O)NC(CCCNC(=N)N)C(=O)NC(CC(=O)O)C(=O)O (stereo not given)	96.2%
CC(C)(C)Nc1nc2c(OCCc3ccccc3)cccn2c1-c1ccc(O)cc1	65.1%
O=C(NNc1nc2cc(F)ccc2n2c(CN3CC4(COC4)C3)ccc12)c1cnccn1	13.7%
[Cl][Ru].c1ccc(-c2cc(-c3ccccn3)nc(-c3ccccn3)c2)cc1.c1ccc(-c2ccnc3c2ccc2c(-c4ccccc4)ccnc23)cc1	6% (active)
O=C(CSc1nnc(-c2ccc3nc(-c4ccc(Cl)cc4)[nH]c3c2)o1)Nc1ccc(C(=O)/C=C/c2ccc(Cl)cc2)cc1	98.1%
N#Cc1ccc(/C=N/NC(=O)c2[nH]c3ccc(Br)cc3c2-c2ccccc2)s1	18.2%
Cn1c(SCC(=O)Nc2ccc(-c3nc4ccc([N+](=O)[O-])cc4[nH]3)cc2)nc2ccccc2c1=O	65.6%
COc1cccc(OC)c1-c1nnn(C)c1C(=S)N1CCN(c2ccc([N+](=O)[O-])cc2Cl)CC1	92.2%
N#Cc1nc(-c2ccccc2)oc1N1CC[C@@H](CO)C1	95.9%
CC1=C(C)C(=O)C(Nc2cccc(C(F)(F)F)c2)=C(Cl)C1=O	-37.7% (active)
COc1cc(/C=C/C(=O)c2ccccc2)ccc1Oc1nc(NCCO)nc(N2CCOCC2)n1	98.4%
CCOC(=O)c1c(NC(=O)c2cccc(C(F)(F)F)c2)sc2cc(O)ccc12	93.4%
C#C[C@]1(O)CC[C@H]2[C@@H]3CC=C4c5sc(Nc6ccc(Cl)cn6)nc5CC[C@]4(C)[C@H]3CC[C@@]21C	53.6%
N#Cc1c(-c2ccc(F)cc2)nc2c(C#N)c(Nc3ccccc3)nn2c1N	105%
